Laboratory results as given in PubChem BioAssay AID1159580 (chemical genetic matrix, 2015).
The whole screen tested about 5,500 compounds, of which about 2,000 (36%) were called active. Inconclusive results (about 18%) are left out. Rule as the data show it: active = normalized growth mostly below about 0.91 (no sharp cut-off); inconclusive = no clear call, values can overlap the other calls; inactive = mostly above about 0.92. This is one part of the list.

Experiment: chemical genetic growth profiling, strain panel (AID 1159580);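 also: tested at 20 µM; growth read once vehicle control cultures reached saturation at 30 °C; 1 = growth at the plate median or of vehicle wells; lower values mean less growth of the strain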
Settings: S. cerevisiae deletion strains, growth OD
[1] = locus YHR030C, strain SLT2, hits give low values
[2] = locus YHR079C, strain IRE1, hits give low values
[3] = locus YJL095W, strain BCK1, hits give low values
[4] = locus YJR066W, strain TOR1, hits give low values
[5] = locus YLR113W, strain HOG1, hits give low values
[6] = locus YNL183C, strain NPR1, hits give low values
[7] = locus YOR231W, strain MKK1, hits give low values
[8] = locus YPL256C, strain CLN2, hits give low values

Measured: normalized growth

CC(N)C(=O)NC(Cc1ccccc1)C(=O)O (centres undefined)
inactive: [1] 0.937 | [2] 0.952 | [3] 0.96 | [4] 0.886 | [5] 1.02 | [6] 0.89 | [7] 0.982 | [8] 0.925

O=C1C(=O)N(CN2CCc3c([nH]c4ccccc34)C2C(F)(F)F)c2ccc(F)cc21 (centres undefined)
inactive: locus YAR019C, strain CDC15, hits give low values 0.978 | locus YBL105C, strain PKC1, hits give low values 0.983 | locus YBR135W, strain CKS1, hits give low values 0.982 | locus YBR136W, strain MEC1, hits give low values 0.974 | locus YBR160W, strain CDC28, hits give low values 0.962 | locus YDL017W, strain CDC7, hits give low values 0.983 | locus YDL028C, strain MPS1, hits give low values 0.975 | locus YDL101C, strain DUN1, hits give low values 0.988 | locus YDL108W, strain KIN28, hits give low values 0.973 | locus YDL132W, strain cdc53, hits give low values 0.972 | locus YDL214C, strain PRR2, hits give low values 0.841 | locus YDR052C, strain DBF4, hits give low values 0.991 | locus YDR054C, strain cdc34, hits give low values 0.974 | locus YDR226W, strain ADK1, hits give low values 0.98 | locus YDR477W, strain SNF1, hits give low values 0.86 | locus YER123W, strain YCK3, hits give low values 0.692 | locus YER133W, strain GLC7, hits give low values 0.894 | locus YFL009W, strain cdc4, hits give low values 0.977 | locus YFL029C, strain CAK1, hits give low values 0.959 | locus YFR003C, strain YPI1, hits give low values 0.981 | locus YFR019W, strain FAB1, hits give low values 0.839 | locus YFR028C, strain CDC14, hits give low values 0.963 | locus YGR040W, strain KSS1, hits give low values 0.891 | locus YGR052W, strain FMP48, hits give low values 0.804 | locus YGR092W, strain DBF2, hits give low values 0.612 | [2] 0.667 | locus YHR082C, strain KSP1, hits give low values 0.614 | locus YHR205W, strain SCH9, hits give low values 0.795 | locus YIL147C, strain SLN1, hits give low values 0.982 | [3] 0.791 | locus YJL128C, strain PBS2, hits give low values 0.934 | locus YJL157C, strain FAR1, hits give low values 0.886 | locus YJR016C, strain ILV3, hits give low values 0.993 | locus YJR066W, strain TOR1 (second series), hits give low values 0.825 | [4] 0.784 | locus YKL048C, strain ELM1, hits give low values 0.879 | locus YKL067W, strain YNK1, hits give low values 0.865 | locus YKL193C, strain SDS22, hits give low values 0.972 | locus YKL203C, strain TOR2, hits give low values 0.934 | locus YLR133W, strain CKI1, hits give low values 0.836 | locus YLR403W, strain SFP1, hits give low values 0.942 | locus YML070W, strain DAK1, hits give low values 0.716 | locus YMR001C, strain CDC5, hits give low values 0.962 | locus YMR205C, strain PFK2 (second series), hits give low values 0.888 | locus YMR277W, strain FCP1, hits give low values 0.947 | locus YNL006W, strain LST8, hits give low values 0.982 | locus YNL020C, strain ARK1, hits give low values 0.741 | locus YNL161W, strain CBK1, hits give low values 0.979 | [6] 0.666 | locus YNL207W, strain RIO2, hits give low values 0.983 | locus YNL222W, strain SSU72, hits give low values 0.98 | locus YNL307C, strain MCK1 (second series), hits give low values 0.682 | locus YOL078W, strain AVO1, hits give low values 0.972 | locus YOL136C, strain PFK27, hits give low values 0.711 | locus YOR061W, strain CKA2, hits give low values 0.917 | locus YOR119C, strain RIO1, hits give low values 0.907 | [7] 0.8 | locus YOR329C, strain SCD5, hits give low values 0.994 | locus YPL031C, strain PHO85, hits give low values 0.82 | locus YPL153C, strain RAD53, hits give low values 0.74 | locus YPL204W, strain HRR25, hits give low values 0.798 | locus YPL209C, strain IPL1, hits give low values 0.987 | locus YPR025C, strain CCL1, hits give low values 0.993 | locus YPR106W, strain ISR1, hits give low values 0.978 | locus YPR111W, strain DBF20, hits give low values 0.969 | strain NNK1, hits give low values 0.981 | strain TSCII, hits give low values 0.958
active: [1] 0.329 | locus YKL101W, strain HSL1, hits give low values 0.711 | [5] 0.726 | [8] 0.471
